According to paper PMC4336329 (PLoS ONE, 2015):
Screen size: about 310,000 compounds; about 14,000 (4.5%) showed an effect of 50% or more. Effects have a minus sign here. What follows is part of a selection rich in strong results, with near analogues and random picks from the rest.

Each compound was assayed against human ether-à-go-go-related gene (hERG) potassium channel (human, UniProt Q12809) (assay: primary screen, population patch clamp on CHO cells stably expressing hERG; higher = less effect of the substance).
human ether-à-go-go-related gene (hERG) potassium channel, sequence (Q12809 whole entry, looked up): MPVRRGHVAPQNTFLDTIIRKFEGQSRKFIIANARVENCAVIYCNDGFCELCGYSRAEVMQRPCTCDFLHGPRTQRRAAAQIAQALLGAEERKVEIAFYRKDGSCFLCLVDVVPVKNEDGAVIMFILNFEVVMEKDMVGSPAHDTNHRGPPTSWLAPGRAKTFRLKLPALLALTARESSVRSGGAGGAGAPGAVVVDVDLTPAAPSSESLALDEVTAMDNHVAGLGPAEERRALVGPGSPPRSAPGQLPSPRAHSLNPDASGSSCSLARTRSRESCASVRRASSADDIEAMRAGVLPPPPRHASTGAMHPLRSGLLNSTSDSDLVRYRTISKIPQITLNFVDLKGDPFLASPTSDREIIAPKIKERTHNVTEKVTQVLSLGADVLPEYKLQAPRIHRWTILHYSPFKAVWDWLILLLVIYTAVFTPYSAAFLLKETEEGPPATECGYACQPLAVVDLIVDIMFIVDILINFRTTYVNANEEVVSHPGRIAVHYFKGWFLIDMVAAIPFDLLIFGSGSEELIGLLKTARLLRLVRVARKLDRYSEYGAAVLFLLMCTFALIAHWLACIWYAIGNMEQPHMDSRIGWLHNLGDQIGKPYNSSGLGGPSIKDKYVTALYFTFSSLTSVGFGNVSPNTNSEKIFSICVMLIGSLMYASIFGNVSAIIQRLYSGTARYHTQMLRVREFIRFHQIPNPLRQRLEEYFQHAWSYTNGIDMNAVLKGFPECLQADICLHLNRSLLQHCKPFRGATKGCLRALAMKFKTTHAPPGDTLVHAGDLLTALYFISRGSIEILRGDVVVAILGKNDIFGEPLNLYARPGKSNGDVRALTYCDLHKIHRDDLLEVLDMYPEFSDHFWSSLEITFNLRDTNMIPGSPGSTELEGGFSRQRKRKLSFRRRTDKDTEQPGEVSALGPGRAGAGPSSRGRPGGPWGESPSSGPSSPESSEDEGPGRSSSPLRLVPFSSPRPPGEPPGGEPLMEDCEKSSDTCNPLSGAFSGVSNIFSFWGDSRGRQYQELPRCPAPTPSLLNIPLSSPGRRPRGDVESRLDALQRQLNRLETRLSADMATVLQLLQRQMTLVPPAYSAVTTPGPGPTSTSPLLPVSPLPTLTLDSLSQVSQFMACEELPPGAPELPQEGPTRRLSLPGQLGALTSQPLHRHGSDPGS
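Note: peak tail current of the secondary pulse compared with the same well before compound.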

SMILES	hERG current change (%, negative = inhibition) at 10uM [%]
Cc1ccnc(NS(=O)(=O)c2ccc(NC(=O)Cc3ccccc3)cc2)n1	5.26
Cc1ccc(CN2C(=O)C(C)Nc3ncnc(N4CCN(c5ccccn5)CC4)c32)cc1.O=C(O)C(F)(F)F (centres unmarked)	-56.1
CC(=O)Nc1ccc(S(=O)(=O)N2CCN(c3ncccn3)CC2)cc1	6.13
O=C(Nc1ccc2c(c1)OCO2)c1cc(-c2cccc(O)c2)on1	-63.1
Cc1cccc(OC(C)C(=O)N2CCCN(C)CC2)c1C (centres unmarked)	1.75
Cn1cncc1C#Cc1c(C=O)n(C)c2ccccc12	19.8
Cc1sc2nc(CSc3ccccc3)nc(N3CCC(C(N)=O)CC3)c2c1C	-8.46
CCOC(=O)N1CCN(CCC(=O)c2ccc(Cl)cc2)CC1.Cl	-40.9
Cc1cc(NCCC(C)C)n2nc(C)c(-c3ccccc3)c2n1	1.03
O=C(CN1CCN(C/C=C/c2ccccc2)CC1)NC(=O)NC1CCCCC1	-74.8
C=CCc1cc(OC)ccc1OCC(O)CN1CCN(c2ccc(OC)cc2)CC1.Cl (centres unmarked)	-71.2
COc1ccccc1NC(=S)N(Cc1ccco1)Cc1cc2ccc(C)c(C)c2[nH]c1=O	-8.05
Cc1cc(NC(=O)CSc2ccc3nnc(-c4ccccn4)n3n2)no1	-6.72
Cc1ccc(C)c(Cn2nnc3c(=O)[nH]c(C4CCCN(C(=O)CC(C)C)C4)nc32)c1 (centres unmarked)	-14.6
Cc1cc(C(=O)NCCCN2CCN(c3cc(Cl)ccc3C)CC2)n(-c2ccccc2)n1	-89.2
COc1ccc(C)cc1S(=O)(=O)N(CC(=O)N1CCCC1)c1ccc(C)cc1	-53
COc1cccc(N2CCN(C(=O)c3cc4c(=O)n(Cc5ccccc5)ccc4nc3C)CC2)c1	-49.8
O=C1c2ccccc2C(=O)N1CCCCN(C(=O)c1ccc(Cl)s1)c1ccc(Cl)cc1	8.41
Cc1ccc(OCC(=O)Nc2cnn(CCCC(=O)O)c2)c([N+](=O)[O-])c1	3.59

SMILES	hERG current change (%, negative = inhibition) at 10uM [%]
CCCC(=O)Nc1cccc(NC(=O)c2ccc([N+](=O)[O-])cc2Cl)c1	-14.5
C=CCSc1nc(N)cc(=O)[nH]1	0.914
Cc1ccc(/C=N/NC(=O)c2ccc(Cn3cc([N+](=O)[O-])cn3)o2)cc1	-65
COc1ccc(-c2nc(C#N)c(N3CCN(C(=O)c4ccco4)CC3)o2)cc1OC	0.504
CCOc1cc(N(CC)CC)ccc1/C=C(/C#N)c1nc2ccccc2[nH]1	0.119
O=Nc1ccc(NOC(=O)c2ccccc2)cc1	5.89
N#CC1(NC(=O)COC(=O)CCCN=C2NS(=O)(=O)c3ccccc32)CCCCC1	15
COc1ccc(S(=O)(=O)N2CCOCC2)cc1NC(=O)c1ccc2c(c1)OCO2	12.6
Fc1ccccc1NC(=S)NN(Cc1ccccc1)c1ccccc1	-13.9
FC(F)(F)c1ccc(N2CCN(c3cc(-c4ccccc4)nc4ncnn34)CC2)nc1	-65.1
CCOC(=O)C1CCCN(Cc2ccc(-c3ccccc3)cc2)C1 (centres unmarked)	-10.5
CC(C)N(C(=O)CN1CCN(C(=O)C2COc3ccccc3O2)CC1)C(C)C (centres unmarked)	-0.817
O=C(N/N=C/c1cc(O)ccc1[N+](=O)[O-])c1ccc2c(c1)OCCO2	-2.12
CCOC(=O)c1cnn(-c2cc(Oc3ccccc3C)ncn2)c1N	14.4
Cc1ccc(C2/C(=C(/O)c3ccccc3)C(=O)C(=O)N2CCN2CCOCC2)o1 (centres unmarked)	-2.22
Cc1coc2c(C)c3oc(=O)c(CCC(=O)NCCN4CCOCC4)c(C)c3cc12	-24.6
O=Cc1cn(CC(O)CN2CCCCC2)c2ccccc12 (centres unmarked)	27.3
O=C(CCC1CCN(C(=O)Cc2c(F)cccc2F)CC1)NC1CC1	11.9
CC(C)c1onc(C(=O)N2CCN(c3ccc(F)cc3)CC2)c1[N+](=O)[O-]	-19.9

SMILES	hERG current change (%, negative = inhibition) at 10uM [%]
CC(C)C(=O)c1cn(CC(=O)O)c2ccccc12	8.27
CC(C)CC1c2[nH]c3ccccc3c2CCN1CCCn1cccn1 (centres unmarked)	-63.1
Cc1cc(C)nc(/N=C(\N)Nc2ccc(CC(=O)OC(C)C)cc2)n1	-67.6
Cc1c(C(=O)NCC(c2ccco2)N2CCCC2)oc2ccc(Cl)cc12 (centres unmarked)	-42.1
COC(=O)C(=NNc1c(C)n(C)n(-c2ccccc2)c1=O)C(=O)OC	9.93
Oc1ccc(Cl)cc1Nc1nc(NCC2CCCO2)c2ccccc2n1 (centres unmarked)	23
N/C(=N\OC(=O)c1ccc(OCC(F)(F)F)nc1)c1ccc(Cl)cc1	19.5
COCCn1c(SC(C)C(=O)Nc2ccc(Cl)cn2)nnc1-c1ccncc1 (centres unmarked)	4.13
COc1cc(C(=O)NCC(c2cccs2)N2CCOCC2)cc(OC)c1OC (centres unmarked)	11.5
C=C(C)CSc1nnc([C@H](CCSC)NC(=O)OC(C)(C)C)o1	-14.3
N#CCCN1CCN(C(=S)c2ccc(-c3ccc(Cl)c(Cl)c3)o2)CC1	-14.1
COc1ccccc1CCNC(=O)c1ccc2nc[nH]c2c1	3.97
O=S(=O)(c1cccc(COc2c(Cl)cccc2Cl)c1)N1CCOCC1	-12
CN(C)c1ccc(CNC(=O)CN(C)S(=O)(=O)c2ccc3c(c2)c(=O)n(C)c(=O)n3C)cc1	9.67
CCC(C)(CC(=O)N(C)CCC#N)c1ccccc1 (centres unmarked)	-0.111
CCOc1ccc(-n2c(SCc3cc(=O)oc4cc(C)ccc34)nnc2-c2cccnc2)cc1	-70.7
CCOC(=O)c1ccc(NC(=S)N(CCCN2CCN(CC)CC2)Cc2ccco2)cc1	-76.5
COc1ccc(C2c3[nH]c4ccccc4c3CCN2CCCn2cccn2)c(F)c1 (centres unmarked)	-3.85
